This is a sample that favours compounds with a hit; in the whole collection about 9.4% have one here.
Pf growth 48h = Primary qHTS for delayed death inhibitors of the malarial parasite plastid, 48 hour incubation. P. falciparum luciferase growth in erythrocytes, 48 h. 310,000 tested, 5.9% active. AID 504832, 2011. Potency, µM (titrated, usually from 28.7 µM), most hits filed as inhibitors
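Growth was read as firefly luciferase luminescence after a 48 h, 37 C, 5% CO2 exposure of compounds to reporter-bearing P. falciparum cultures (0.1% parasitemia, 2% hematocrit final) in Albumax-supplemented RPMI 1640.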
SARS PLP yeast = qHTS of Yeast-based Assay for SARS-CoV PLP | 330,000 tested, 0.19% active | S. cerevisiae expressing SARS-CoV PLpro, growth rescue | Potency, µM (titrated, usually from 32.9 µM), actives largely listed as activators; calls by dose curve; further: nearly all actives have a fitted effect of over 55% in size
Pf growth 96h = Primary qHTS for delayed death inhibitors of the malarial parasite plastid, 96 hour incubation | Potency, µM (highest dose often 28.7 µM), most hits filed as inhibitors | P. falciparum luciferase reporter growth, 96 h | 320,000 tested, 6.9% active
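Erythrocytes infected with luciferase-expressing P. falciparum were dispensed at 2% hematocrit and 0.05% parasitemia (final), then incubated with compounds 96 hours at 37 C in 5% CO2. Luminescence after detection reagent addition reported growth.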
AMA1 RON2 block = qHTS for Inhibitors of AMA1-RON; Towards Development of Antimalarial Drug Lead: Primary Screen; Plasmodium falciparum AMA1 (3D7) - RON2 peptide interaction; AlphaScreen AMA1-biotinylated RON2 peptide binding; Potency, µM (series often up to 58.2 µM), actives largely listed as inhibitors; 360,000 tested, 0.2% active; AID 720542, 2013; further: nearly all actives have a fitted effect of over 45% in size
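AMA1 (3D7) with his tag at 25 nM final met compounds first, then biotinylated RON2 peptide at 25 nM; detection used donor plus acceptor beads, 10 µg/mL apiece, read by AlphaScreen after 30 min at room temperature.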
Large screens that a line does not name were inactive; ! = not active in a repeat. Unless noted, the call rests on the fitted dose curve; in most records, active means well fitted curve in the direction sought with a large enough effect; inconclusive means small, poorly fitted or top-dose-only effect, or another doubt; inactive means no such curve, though single readings can be large; an effect the other way counts as inactive or inconclusive.

C=CCOC(=O)C1=C(C)NC(SCC(=O)NC(=O)OCC)=C(C#N)C1c1cccnc1 (stereo not given)	Pf growth 48h 10µM
Cc1ccc(C(CCN(Cc2ccccc2)C(=O)c2ccco2)c2ccco2)cc1 (stereo not given)	Pf growth 48h inconclusive, Pf growth 96h 13µM
Cc1cccc(C)c1NC(=O)CS(=O)CC(=O)Nc1ccc(F)cc1F (stereo not given)	none
COc1ccc(CNC(=O)COc2cccnc2[N+](=O)[O-])cc1OC	none
Cc1ccc(CSc2nnc(-c3cccc(S(=O)(=O)N4CCOCC4)c3)n2C2CCCC2)cc1	Pf growth 48h 9.3µM, Pf growth 96h 8.3µM
O=C(N1CCOCC1)N1CCC(NC(=O)C23CC4CC(CC(C4)C2)C3)CC1	none
N#Cc1ccccc1S(=O)(=O)N1CCN(c2nc(-c3cccnc3)nc3ccccc23)CC1	Pf growth 48h 9.28µM, Pf growth 96h 4.65µM
COc1ccccc1NC(=O)CCc1nnc2ccc(N3CCCCC3)nn12	Pf growth 96h 4.1µM
S=C(N/N=C/c1cccc2ccccc12)Nc1cccc(Cl)c1	Pf growth 48h inconclusive, Pf growth 96h 2.94µM
CCOc1ccc(NS(=O)(=O)c2ccc(NC(=S)NC(C)=O)cc2)cc1	Pf growth 48h inconclusive, Pf growth 96h 3.7µM
C=CCCC(=O)Nc1nc(C)c(-c2csc(Nc3ccccc3OC)n2)s1	Pf growth 48h 9.3µM, Pf growth 96h 17µM
CC1CCCCN1C(=O)C1CCN(c2nc(-c3ccccc3)nc3c2CCC3)CC1 (stereo not given)	Pf growth 48h 7.38µM, Pf growth 96h inconclusive
CC(C)(C)NC(=O)C(c1ccccc1F)n1c(=O)c(-c2ccco2)nc2ccccc21 (stereo not given)	none (no result: Pf growth 48h, SARS PLP yeast, Pf growth 96h)
COc1ccc(N2CCN(Cc3cc4c(cc3Br)OCCO4)CC2)cc1	Pf growth 96h inconclusive, AMA1 RON2 block 13µM
CC1CCN(C(=O)C2CCN(S(=O)(=O)c3ccc(-n4cnnn4)cc3)CC2)CC1	Pf growth 96h 3.7µM
Cc1cccc(NS(=O)(=O)c2ccc3[nH]c(=O)[nH]c3c2)c1C	none
COC(=O)c1ccccc1NC(=O)CSc1nc(Nc2ccccc2)nc(N2CCOCC2)n1	Pf growth 48h 9.3µM
Cc1ncc([N+](=O)[O-])n1CCOC(=O)NC(NCc1cccnc1)C(Cl)(Cl)Cl (stereo not given)	Pf growth 48h inconclusive, Pf growth 96h inconclusive
O=C(NC1CCCC1)C(c1ccncc1)N(Cc1ccccc1)C(=O)c1ccc(-c2ccccc2)[nH]1 (stereo not given)	Pf growth 48h inconclusive, Pf growth 96h inconclusive
CN(c1cc2c(c3c1ccn3C)C1CCC2C1)C1CCCCC1 (stereo not given)	AMA1 RON2 block 16µM (no result: Pf growth 48h, SARS PLP yeast, Pf growth 96h)
COc1ccc(NC(=O)CN(C)C(=O)CCSc2ccc(C)cc2)cc1	Pf growth 48h inconclusive, Pf growth 96h inconclusive
COc1cc([C@@H]2CC=C(C(=O)O)[C@H](c3ccccc3F)N2S(=O)(=O)c2ccc(C)cc2)cc(OC)c1OC	Pf growth 48h 10µM, Pf growth 96h 10µM
COC(=O)c1c(NC(=O)c2ccn(C)n2)sc2c1CCC2	none
CC1CC(C)CN(C(=O)CSc2nnc3ccccn23)C1 (stereo not given)	none (no result: Pf growth 48h, Pf growth 96h)
COc1ccc(C2C3=C(CC(C)(C)CC3=O)N(CCN3CCOCC3)C3=C2C(=O)CC(C)(C)C3)cc1	none
O=C(c1ccccc1)N1N=C(c2ccccc2)CC1c1ccccc1O (stereo not given)	Pf growth 48h inconclusive
Cc1cc(C)cc(NC(=S)Nc2cccc3ccccc23)c1	none
COc1ccc(Cn2c(O)c(C=Nc3ccc(O)cc3)c3ccccc3c2=O)cc1	Pf growth 96h 12µM
COc1ccc(N2CC(C(=O)Nc3nnc(SCC(=O)N4CCOCC4)s3)CC2=O)cc1 (stereo not given)	Pf growth 96h 6.6µM
CCOc1ccc(N/C(N)=N/c2nc(C)cc(C)n2)cc1	none
COc1cccc(-c2sc3cc(OC)c(OC)cc3c2-c2ccc(OCCN3CCCCC3)cc2)c1	AMA1 RON2 block inconclusive (no result: Pf growth 48h, Pf growth 96h)
COc1ccc(OC)c(Nc2cc(C)nc3ccc(C)cc23)c1	none (no result: Pf growth 48h, SARS PLP yeast, Pf growth 96h)
CCCCCCCc1nc2c(=O)n(C)c3ccccc3c2o1	none (no result: Pf growth 48h)
O=C(NNC(=S)NC(=O)c1ccccc1[N+](=O)[O-])c1ccccc1	Pf growth 48h inconclusive
Cc1nc2ccccc2nc(=O)c1NNc1ccccc1	Pf growth 96h 6.75µM!
COc1cccc2c1C(=O)C[C@]1(CCCC[C@@H]1C)O2	none
COc1ccc(OC2CCN(C(=O)Nc3ccc(C)cc3)CC2)cc1	none
CCOC(=O)c1c(NC(=O)Nc2ccc(F)cc2)sc2c1CCN(C)C2	Pf growth 48h 8.28µM, Pf growth 96h inconclusive
C[C@@H]1COC(=O)[C@@H](CC(=O)OC(C)(C)C)C/C=C\C[C@@H](CC(=O)N[C@H](CO)Cc2ccccc2)C(=O)N1	none (no result: Pf growth 48h, Pf growth 96h)
O=C(NCc1cccnc1)C1CCC(CNS(=O)(=O)c2ccc(Cl)cc2)CC1 (stereo not given)	none
O=C(Nc1ccc(F)cc1)N(CCCN1CCOCC1)Cc1cc2cc3c(cc2[nH]c1=O)OCO3	Pf growth 48h 13µM
O=c1[nH]c2ccc(S(=O)(=O)N3CCCCC3)cc2s1	none
Cc1cc(C)c2nc(SCC(=O)Nc3ccc(S(=O)(=O)N4CCCC4)cc3)c(C)cc2c1	Pf growth 48h 9.3µM (no result: Pf growth 96h)
COc1cccc(NC(=O)CSc2nc3c(sc4ccccc43)c(=O)n2CCCN2CCCC2)c1	Pf growth 48h 10µM, SARS PLP yeast inconclusive
COC(=O)c1ccc2c(=O)n(CC3CCCO3)c(SCC(=O)Nc3ccccc3OC)nc2c1 (stereo not given)	Pf growth 48h inconclusive
COc1ccc(S(=O)(=O)Oc2ccc(C(=S)N3CCOCC3)cc2OC)cc1	Pf growth 96h inconclusive
COc1ccc(-c2ccc3c(c2)c(-c2cccs2)c(-c2cc(OC)cc(OC)c2)n3C)cc1	Pf growth 48h 2.6µM, Pf growth 96h inconclusive
COc1cc(NC(=O)CCc2nnc3ccc(N4CCCC4)nn23)cc(OC)c1OC	Pf growth 48h inconclusive, Pf growth 96h inconclusive
COc1ccc(-c2csc(Nc3ccccc3)[n+]2CC(O)c2ccc([N+](=O)[O-])cc2)cc1 (stereo not given)	Pf growth 48h 1.3µM, Pf growth 96h 1.5µM, AMA1 RON2 block inconclusive
O=C(NCCN1CCOCC1)c1cc(-c2cccs2)on1	Pf growth 96h 9.3µM
Cn1c(C(=O)NCc2ccc3c(c2)OCO3)cc2sccc21	none (no result: Pf growth 48h, Pf growth 96h)
CC(C)C(C(=O)NC1=NCCS1)c1ccc(Cl)cc1 (stereo not given)	Pf growth 48h 3.7µM, Pf growth 96h inconclusive
COc1ccc(OC)c(NC(=O)COc2ccc3c(c2)CCC3)c1	Pf growth 48h 13.1µM, Pf growth 96h inconclusive
COc1cc(OC)cc(-c2c(-c3cccs3)c3cc(-c4cnc(OC)nc4)ccc3n2C)c1	Pf growth 48h 1.9µM, Pf growth 96h 3.3µM
CSc1nc(NCC(C)O)c2c3c(sc2n1)CN(C)CC3 (stereo not given)	Pf growth 48h inconclusive, Pf growth 96h 6.6µM
COc1ccc(Nc2cc(C(=O)N3CCc4ccccc4C3)c3ccccc3n2)c(OC)c1	Pf growth 48h 13µM
